Laboratory results published in PubChem BioAssay (NCI).
Where “and” joins values, the source holds several entries; their conditions need not be identical. Equal entries are not always repeated. Compounds without any hit were thinned out: in the full panel of roughly 83,000, 20% have a hit.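 For each line, cells grew in 96-well plates with the test compound present at a single concentration for 48 hours.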 A number with no mark means an inactive call. Calls of active or inactive are those of the source. The calls were made as follows: active = growth percent below 10; inactive = the rest.

Each compound was assayed on HL-60(TB) leukemia (assay: NCI-60 one-dose screen, 48 h (100 = growth as untreated, 0 = no growth, -100 = all killed)). Conditions: 10 µM unless noted.
`C/C(O)=C(/C=N\C(=S)Nc1ccc(S(=O)(=O)Nc2nccs2)cc1)C(=O)Nc1ccccc1C` was tested, and the growth was 105%.
`COc1nc(N(C)O)nc(N(C)O)n1` showed a growth of 50.4%.
With `COc1ccc(N2CCC(=O)NC2=S)cc1` the growth was 101%.
With `CC(C)(C)C1=CC(=O)C(C(C)(C)C)=CC1=O` the growth was 92.5% and 106%.
`C[N+]1(CCC[N+]2(C)C[C@@H]3[C@H](C2)[C@@H]2C=C[C@H]3C2)CCOCC1` (stereo not given in full) showed a growth of 122%.
In the case of `O=C1c2cccnc2C(=O)c2c1c(C(=O)NCCCN1CCCCC1)c1ccccn21`, the growth is reported as -29% (active).
`COC(=O)/C=C/C(=O)NC(N)=O` showed a growth of 97.4%.
For `COC(=O)c1ccc([N+](=O)[O-])c(C)c1`, the growth was 85.5%.
For `COc1ccc2c(c1)C(=O)/C(=C/c1cccc(OCC(=O)Nc3nc(C)c(C)s3)c1)O2`, the growth was -79.3% (active).
Compound `N#CC1CCc2c(c(-c3cn[nH]c3C(F)(F)F)nc3c(F)cc4[nH]ncc4c23)C1` (stereo not given) has a growth of 47%.
`C[N+](C)=c1ccc2nc3c(cc(Nc4ccccc4)c4ccccc43)oc-2c1` was tested, and the growth was 25.8%.
In the case of `CCN(CC)CCNCC(=O)Oc1ccc(/C=C/C(=O)CC(=O)/C=C/c2ccc(OC(=O)CNCCN(CC)CC)c(OC)c2)cc1OC`, the growth is reported as -22.6% (active).
In the case of `Cc1cc(C)n2nc(SCC(=O)Nc3sc4c(c3C(N)=O)CCC4)nc2n1`, the growth is reported as 117%.
Work on `CCOC(C)(c1ccc(Cl)cc1)C1CCNCC1` (stereo not given) yielded a growth of 86.1%.
With `Cc1onc(-c2ccccc2)c1C(=O)N/N=C/c1cc(Cl)cc(Cl)c1O` the growth was 15.7%.
